Test results as given in PubChem BioAssay AID504834 (National Center for Advancing Translational Sciences (NCATS), 2011).
The whole screen tested about 320,000 compounds, of which about 22,000 (6.9%) were called active. Another 27% or so got no clear call; they are omitted. The call rests on the fitted dose curve; in most records, active means well fitted inhibition curve with a large enough effect; inconclusive means small, poorly fitted or top-dose-only effect, or another doubt; inactive means no such curve, though single readings can be large or run the other way. The sample as a whole holds a higher share of actives than the screen did.

Test: Primary qHTS for delayed death inhibitors of the malarial parasite plastid, 96 hour incubation
Conditions: P. falciparum luciferase reporter growth; series mostly up to 28.7 µM; activity change, negative = inhibition: at the top concentration
In short: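 Erythrocytes infected with luciferase-expressing P. falciparum were dispensed at 2% hematocrit and 0.05% parasitemia (final), then incubated with compounds 96 hours at 37 C in 5% CO2. Luminescence after detection reagent addition reported growth.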
On the % scale 0 is the no-effect control and ±100 the full control effect; potency means the concentration at half of the fitted maximal effect.

Row | SMILES | activity change, negative = inhibition | Potency
1 | N#Cc1c(-c2ccccc2)cc(-c2ccccc2)nc1SCC(=O)O | 35.1% (inactive) | –
2 | CN(NC(=O)c1ccccc1)c1nc2ccccc2nc1C(F)(F)F | 31.1% (inactive) | –
3 | Cc1cccc(C)c1OC(=O)CSc1nnc(-c2ccccc2)o1 | -10.3% (inactive) | –
4 | O=c1c2cc([N+](=O)[O-])ccc2nc2n1CCC2 | 0% (inactive) | –
5 | Cc1sc2ncnc(N3CCC(C(=O)Nc4nc5ccc(Cl)cc5s4)CC3)c2c1C | 36.2% (inactive) | –
6 | CCSCc1nc(N)nc(NCCc2ccccc2)n1 | 0% (inactive) | –
7 | CCN(C(=O)CSc1nnnn1-c1ccccc1OC)C1CCS(=O)(=O)C1 (stereo unspecified) | 13.5% (inactive) | –
8 | COc1ccc(N2CC(C(=O)NCCS(=O)(=O)N3CCN(c4ccccc4)CC3)CC2=O)cc1 (stereo unspecified) | 107% (inactive) | –
9 | COc1ccccc1CC(=O)Nc1ccc(S(=O)(=O)N2CCCC2)cc1 | -1.9% (inactive) | –
10 | C=CCn1c(CNS(=O)(=O)c2ccc(Br)cc2)nnc1SC | -3.42% (inactive) | –
11 | CC(=O)c1ccc(NC(=O)CCc2nnc3ccc(NCc4ccco4)nn23)cc1 | 15.2% (inactive) | –
12 | COc1cc(OC)nc(NC(=O)CCl)n1 | 4.17% (inactive) | –
13 | Cc1sc2ncn(CC(=O)NCCCC(=O)NCc3ccc(F)cc3)c(=O)c2c1C | -22.9% (inactive) | –
14 | CCOC(=O)C1CN(S(=O)(=O)c2ccc(OC)cc2)c2cc(Cl)ccc2O1 (stereo unspecified) | 23.2% (inactive) | –
15 | O=C(O)c1ccc(NC(=O)c2cn(-c3ccccc3)nc2-c2ccc(Cl)cc2)cc1 | 47.7% (inactive) | –
16 | COc1ccc(Cn2c(=S)[nH]c3cc(C(=O)NCCCN4CCOCC4)ccc3c2=O)cc1 | 12.8% (inactive) | –
17 | COc1ccc(CCNc2nc(-c3cccc(NC(C)=O)c3)cs2)cc1OC | 4.61% (inactive) | –
18 | COc1cccc(NC(=O)c2ccc(S(=O)(=O)N(C)C)cc2)c1 | 4.96% (inactive) | –
19 | CCC(CC)C(=O)N1CC(=O)Nc2ccc(Br)cc2C1c1ccccc1 (stereo unspecified) | – | 8.28 µM (active)
20 | COc1ccc(-n2c(=S)[nH]c3sc4c(c3c2=O)CCc2ccccc2-4)cc1 | -104% (inactive) | –
21 | CC(=O)N[C@@H](C)C(=O)N1CCC(n2nccc2NC(=O)CCCc2ccccc2)CC1 | -4.67% (inactive) | –
22 | O=C(Nc1ccc(Cl)cc1)Nc1nnc(/C=C/c2ccccc2)s1 | – | 13.1 µM (active)
23 | CCC(C)n1c(-c2cc(OC)c(OC)c(OC)c2)nc2nc3ccccc3nc21 (stereo unspecified) | – | 5.86 µM (active)
24 | Cc1nc2ccccc2c(=O)n1NC(=O)c1ccc(Cl)c([N+](=O)[O-])c1 | 232% (inactive) | –
25 | COc1ccc(OC)c(C(O)c2nc3ccccc3n2C)c1 (stereo unspecified) | -5.13% (inactive) | –
26 | Clc1ccc2c(c1)C1=C(C(c3ccncc3)O2)C(c2ccc(Br)cc2)n2ncnc2N1 (stereo unspecified) | – | 3.29 µM (active)

Row | SMILES | activity change, negative = inhibition | Potency
27 | O=C(Nc1ccccc1C(=O)Nc1ccncc1)c1ccc([N+](=O)[O-])cc1 | 32.1% (inactive) | –
28 | CN1CN(C)c2ccc([N+](=O)[O-])c3cccc1c23 | 41.2% (inactive) | –
29 | COc1ccc(-c2nc(CS(=O)CC(=O)NCc3ccccn3)c(C)o2)cc1 (stereo unspecified) | – | 11.7 µM (active)
30 | CC(=O)NC(CC(=O)Nc1cccc(S(=O)(=O)N2CCCC2)c1)c1ccccc1 (stereo unspecified) | -13.5% (inactive) | –
31 | CCCCNC(=O)CCn1nc(-c2ccc(Cl)cc2)ccc1=O | -4.67% (inactive) | –
32 | CC(=O)c1c(N2CCOCC2)nc(=S)n(-c2cc(C)ccc2C)c1C | 0.824% (inactive) | –
33 | CCN1C(=O)/C(=c2\s/c(=C3\Sc4ccccc4N3C)c(=O)n2C)N(C)C1=S | 6.98% (inactive) | –
34 | O=C(CNc1ccc(F)cc1F)NC(=O)NCc1ccco1 | 11.3% (inactive) | –
35 | COC(=O)c1cccc(N2C(=O)C3C4C=CC(CC4)C3C2=O)c1 (stereo unspecified) | 16.2% (inactive) | –
36 | CCOC(=O)N1CCN(C(=O)c2ccc(CN(c3ccc(C)c(C)c3)S(C)(=O)=O)cc2)CC1 | -3.85% (inactive) | –
37 | O=c1onc(-c2c(F)cccc2F)n1-c1ccccc1Cl | -7.75% (inactive) | –
38 | Cc1ccc(NC(=O)CCCNC(=O)c2ccc(Cl)cc2)cc1S(=O)(=O)N1CCCCC1 | 29.9% (inactive) | –
39 | CC(Cc1cccs1)NC(=O)c1cccc(Cl)c1 (stereo unspecified) | 43.8% (inactive) | –
40 | OC(CNCc1ccc2c(c1)OCO2)COc1ccccc1 (stereo unspecified) | -21.4% (inactive) | –
41 | O=C(Nc1nnc(-c2ccco2)o1)c1ccc(S(=O)(=O)N2CCOCC2)cc1 | 1.01% (inactive) | –
42 | NC(=O)c1ccc(Nc2ccc3c(c2)CCC3)c([N+](=O)[O-])c1 | -3.89% (inactive) | –
43 | COc1ccc2oc(=O)c(C(=O)NCc3ccccn3)cc2c1 | 54.7% (inactive) | –
44 | Cc1cccn2c(=O)c3cc(C#N)c(=O)n(CCCN4CCOCC4)c3nc12 | – | 2.62 µM (active)
45 | COc1ccc(N2CCN(S(=O)(=O)c3cc(Br)cnc3N)CC2)cc1 | 1.5% (inactive) | –
46 | COc1cccc(N(CC(=O)N2CCc3ccccc3C2)S(C)(=O)=O)c1 | -3.71% (inactive) | –
47 | CN(C)CCn1c2c(c(SCC(=O)NCc3ccccc3)nc1=O)CCC2 | 7.34% (inactive) | –
48 | Cc1c(CC(=O)NCCCCCC(=O)O)c(=O)oc2cc3occ(-c4ccccc4)c3cc12 | -27.6% (inactive) | –
49 | Cc1ccc(N2CCN(c3ccc([N+](=O)[O-])cn3)CC2)c(C)c1 | 1.91% (inactive) | –
50 | S=C(NCC1COc2ccccc2O1)Nc1ccc(Br)cc1 (stereo unspecified) | -2.67% (inactive) | –
51 | COc1ccc([C@H]2CC(=O)C=C(/C=C/c3ccccc3)C2)cc1 | 39.1% (inactive) | –
52 | CCc1ccc2c(c1)C(c1ccc([N+](=O)[O-])cc1)=NNC(c1ccccc1)=N2 | 12.3% (inactive) | –

Row | SMILES | activity change, negative = inhibition | Potency
53 | COc1ccccc1C(CNC(=O)c1cccc(NS(=O)(=O)c2ccc(Br)cc2)c1)N(C)C (stereo unspecified) | – | 6.57 µM (active)
54 | O=C(CCCN1C(=O)/C(=C\c2ccco2)SC1=S)Nc1cccc2ccccc12 | 10.4% (inactive) | –
55 | Cc1cc(C(F)F)nn1CC(=O)NC1CCCCCC1 | -19.5% (inactive) | –
56 | CCS(=O)(=O)c1ccc(-c2cccc(NC(=O)c3ccc(Br)o3)c2)nn1 | 1.83% (inactive) | –
57 | CCOC(=O)c1c(NC(=O)c2cccs2)sc(C)c1C | 50.7% (inactive) | –
58 | O=C1CC2(CC(c3ccc(Cl)cc3)=NO2)C(=O)N1c1ccccc1 (stereo unspecified) | -4.38% (inactive) | –
59 | Cn1nc(C(F)(F)F)cc1C(=O)O | 36.7% (inactive) | –
60 | CCOC(=O)C1=C(N)N(c2ccc(C)cc2)C2=C(C(=O)CCC2)C1c1cccs1 (stereo unspecified) | – | 3.7 µM (active)
61 | CN(CC(=O)NCCN1CCOCC1)S(=O)(=O)c1ccc(F)cc1 | 20.1% (inactive) | –
62 | CC(=O)Nc1ccc(NC(=O)CSc2ncnc3c2cnn3Cc2ccccc2)cc1 | 20% (inactive) | –
63 | O=C(CN1CCN(C(=O)c2cccc(F)c2)CC1)Nc1ccccc1F | 43.4% (inactive) | –
64 | CN(C)C(=O)CCC(=O)N1CCCCC1C(=O)Nc1ccc(Oc2ccccc2F)cc1 (stereo unspecified) | 0% (inactive) | –
65 | CN1CCN(CC(=O)Nc2sc3c(c2C#N)CCC(C(C)(C)C)C3)CC1 (stereo unspecified) | 4.93% (inactive) | –
66 | CN(c1cccc(NC(=O)Nc2ccc(Cl)cc2)c1)S(C)(=O)=O | 0% (inactive) | –
67 | C=CCN(C(=O)Cn1ncc2c1-c1cc(C)ccc1OC2)c1ccccc1 | – | 9.28 µM (active)
68 | CCCCOc1ccc(NC(=O)[C@@H]2CCCN2C(=O)C2CCN(S(=O)(=O)c3ccc(C)cc3)CC2)cc1 | – | 11.7 µM (active)
69 | O=C(Nc1ccccc1)c1ccc(NC(=O)c2cccs2)cc1 | -8.55% (inactive) | –
70 | COc1ccc(CCNC(=O)CCNS(=O)(=O)c2cc(Br)cnc2N)cc1OC | 60.9% (inactive) | –
71 | CCOc1ccccc1Nc1ccc(C(=O)O)cc1[N+](=O)[O-] | -20.7% (inactive) | –
72 | COc1ccc(C(=O)NCCSc2ccccc2C)cc1 | – | 3.29 µM (active)
73 | Cc1ccc(-c2ccc(=O)n(Cc3ccc(F)cc3Cl)n2)cc1 | 1.04% (inactive) | –
74 | CC(=O)c1ccccc1OCc1ccc(C(=O)c2ccccc2)cc1 | -97.2% (inactive) | –
75 | COc1cccc(CNC(=O)C(=O)NCCC2CCCCN2S(=O)(=O)c2ccc(C)cc2)c1 (stereo unspecified) | – | 10.4 µM (active)
76 | COc1ccc(C(=O)Nc2ccc3nc(N4CCCCC4)cc(C)c3c2)cc1OC | – | 11.7 µM (active)
77 | CCCCOc1ccc(CON(C(C)=O)C(C)=O)cc1Cl | 5.53% (inactive) | –
78 | Cc1cccc([C@H](C)c2cnc[nH]2)c1C | – | 4.26 µM (active)

Row | SMILES | activity change, negative = inhibition | Potency
79 | COc1ccc(N2CCN(CCNC(=O)CCN3C(=O)COc4ccccc43)CC2)cc1 | 24.2% (inactive) | –
80 | Cc1c(NC(=O)CSCc2ccccc2)cccc1C(=O)O | – | 10.4 µM (active)
81 | COc1cc(Cn2c(N)c(C(=O)NCc3ccco3)c3nc4ccccc4nc32)cc(OC)c1OC | – | 1.65 µM (active)
82 | Cc1cccc(N2C(=O)c3ccc(C(=O)Nc4cccc(C(=O)O)c4)cc3C2=O)c1 | – | 13.1 µM (active)
83 | Cc1ccc(C2Nc3ccccc3C(=O)N2CCN2CCNC2=O)cc1 (stereo unspecified) | -0.318% (inactive) | –
84 | O=C(Oc1ccc(F)cc1)N1CCOCC1 | 56.1% (inactive) | –
85 | COC(=O)c1cccc(C(=O)N2CCCC(Nc3ccc4c(c3)OCCO4)C2)c1 (stereo unspecified) | -13.8% (inactive) | –
86 | Cc1ccc2oc(=O)c3cnn(CC(=O)N4CCCCCC4)c3c2c1 | – | 9.28 µM (active)
87 | CN(C1CCS(=O)(=O)C1)S(=O)(=O)c1ccc2ccccc2c1 (stereo unspecified) | 17.6% (inactive) | –
88 | Cc1cccc(N2CCN(C(=O)C3CCN(S(=O)(=O)c4cnc[nH]4)CC3)CC2)c1C | -24.5% (inactive) | –
89 | O=C(COc1ccc(Cl)cc1)NCCC1=CCCCC1 | -3.84% (inactive) | –
90 | O=C(Cc1ccc(F)cc1)N/N=C/c1ccc2c(c1)OCO2 | 94.1% (inactive) | –
91 | CC(=O)c1cc2c(cc1NC(=O)Cn1nc(-c3ccc(F)cc3)ccc1=O)OCO2 | 23.7% (inactive) | –
92 | O=C(O)c1[nH]c2ccccc2c1C(c1cccc(O)c1)c1c(C(=O)O)[nH]c2ccccc12 | 31.7% (inactive) | –
93 | COc1ccc(NC(=O)CN(C)C(=O)c2ccc(COc3ccccc3)o2)cc1 | -4.52% (inactive) | –
94 | CCOC(=O)CNC(=O)N1c2ccccc2Sc2ccccc21 | 17.9% (inactive) | –
95 | COc1ccc(CCNC(=O)CCc2ccccc2O)cc1OC | 4.65% (inactive) | –
96 | COc1ccc(NC(=O)c2cnc(NS(=O)(=O)c3ccccc3)nc2)cc1 | 82.4% (inactive) | –
97 | N#Cc1cccc(NC(=O)CN2CCCCCC2)c1 | 15.8% (inactive) | –
98 | CC(=O)c1ccc(N2CCN(C(=O)CCNC(=O)Cn3ccc4ccccc4c3=O)CC2)cc1 | 28% (inactive) | –
99 | C=CCOc1ccccc1NC(=O)CN1C(=O)CNC1=O | 15.9% (inactive) | –
100 | CCn1c(C(O)c2cc(OC)ccc2OC)nc2ccccc21 (stereo unspecified) | – | 9.28 µM (active)
101 | C/C(N)=C(/C#N)C(=O)COC(=O)C1=NN(c2ccccc2)C(=O)CC1 | 30% (inactive) | –
